# Records with an inconclusive call do not appear. Active and inactive are the calls of the source. The call rests on the fitted dose curve; in most records, active means well fitted cell-killing curve with a large enough effect; inconclusive means small, poorly fitted or top-dose-only effect; inactive means no such curve, though single readings can be large or run the other way.
# Experiment: qHTS of pediatric cancer cell lines to identify multiple opportunities for drug repurposing: Primary screen for NB-EBc1 cells (AID 1347095)
# Details: NB-EBc1 neuroblastoma viability, CellTiter-Glo luminescence, 48 h; series mostly up to 46 µM; activity change, negative = cytotoxic: at the top concentration
# Description: Drug repurposing or repositioning has been offered as a strategy for drug development in oncology programs. This approach has special potential for childhood cancers and other rare or orphan diseases, where the expected return on new drug development has been a disincentive to pharmaceuticals. […] In this project we exploit the poly-pharmacology of drugs to discover new indications via phenotypic screening of a panel of 19 well-characterized cell lines derived from solid tumors seen in children and adolescents. The goal is to identify approved drugs with previously unrecognized anticancer properties that has the potential to reveal new mechanisms and biological processes involved in carcinogenesis or drug resistance. We employed a titration-based paradigm (quantitative high-throughput screening or qHTS), where all compounds were tested at multiple concentrations for their effect on cell viability. Concentration-response curves (CRCs) were derived directly from the primary screen, and both potency and efficacy values were used to identify compounds with robust bioactivity profiles. We screened the NIH Chemical Genomics Center (NCGC) Pharmaceutical Collection (NPC) and Mechanism Interrogation Plate (MIPE) small molecule collections of approved and investigational compounds against these cell lines; and measured metabolically active cells after 48 hours of compound treatment as a proxy for cell viability. […] Assay Submitter: Nathalia J. Martinez, National Center for Advancing Translational Sciences, National Institutes of Health, Rockville, MD, USA; email: natalia.martinez@nih.gov Shen, M et al. Quantitative high-throughput phenotypic screening of pediatric cancer cell lines identifies multiple opportunities for drug repurposing. Oncotarget 2017 Dec 19;9(4):4758-4772. PMID 29435139.
# The cells were obtained from University of North Carolina (UNC), Pediatric Preclinical Testing Program (PPT), and Coriell Institute (CI). qHTS cell viability assay: Cells were assayed in growth media at a density of 500-1,000 cells/well. Five microliters of cells were dispensed into 1,536-well, white, solid-bottom, TC-treated plates (Greiner Bio One) using a multidrop dispenser and incubated at 37 degrees C, 5% CO2, under a humidified atmosphere for 5 hours. Twenty-three nanoliters of compounds and controls (neutral control DMSO or positive control bortezomib at final concentration of 2.3 µM) were subsequently transferred by Kalypsys pintool. For primary screens, the MIPE collection was tested at 11-point dilutions (final concentrations range from 0.78 nM to 46 µM) and the NPC collection at 8-point dilutions (final concentrations range from 0.59 nM to 46 µM). Compounds tested in follow-up screens were assayed at 11-point dilutions. Cells were incubated for 48 hours, followed by addition of 3 µL of CellTiter-Glo (Promega). After a 15 min incubation at room temperature, samples were analyzed for luminescence intensity using a ViewLux High-throughput CCD imager equipped with clear filters.
# Potency means the concentration at half of the fitted maximal effect.
SMILES,"activity change, negative = cytotoxic",Potency
NS(=O)(=O)c1cc(Cl)c(Cl)c(S(N)(=O)=O)c1,10.4% (inactive),–
CCC(C)SSc1ncc[nH]1 (stereo not given),–,5.9 µM (active)
CC[C@H](NC(=O)[C@H](C)NC)C(=O)N1C[C@@H](O)C[C@H]1Cc1c(-c2[nH]c3cc(F)ccc3c2C[C@H]2C[C@H](O)CN2C(=O)[C@H](CC)NC(=O)[C@H](C)NC)[nH]c2cc(F)ccc12,–,0.418 µM (active)
CC1(COc2ccc3c(c2)ncn3-c2ccc3cccc(N4CCC(N)CC4)c3n2)COC1,–,0.001 µM (active)
N[C@@H](CC(=O)N1CCn2c(nnc2C(F)(F)F)C1)Cc1cc(F)c(F)cc1F,14.3% (inactive),–
CN1CC(=O)N2C(Cc3c([nH]c4ccccc34)[C@H]2c2ccc3c(c2)OCO3)C1=O (stereo not given in full),-11.5% (inactive),–
C[C@@H]1C[C@H]2[C@@H]3CCC4=CC(=O)C=C[C@]4(C)[C@@]3(F)[C@@H](O)C[C@]2(C)[C@@]1(O)C(=O)CO,32.4% (inactive),–
O=[N+]([O-])c1ccc(Nc2ccccc2-c2ccccc2)c2nonc12,–,23.5 µM (active)
CC(C)(C)c1nc(-c2cccc(NS(=O)(=O)c3c(F)cccc3F)c2F)c(-c2ccnc(N)n2)s1,17% (inactive),–
C[C@@H](O[C@H]1OCCN(Cc2n[nH]c(=O)[nH]2)[C@@H]1c1ccc(F)cc1)c1cc(C(F)(F)F)cc(C(F)(F)F)c1,–,23.5 µM (active)
OC[C@H]1O[C@@H](Oc2ccc(O)cc2)[C@H](O)[C@@H](O)[C@H]1O,4.66% (inactive),–
Cc1[nH]c(C=C2C(=O)Nc3ccc(S(=O)(=O)N(C)c4cccc(Cl)c4)cc32)c(C)c1C(=O)N1CCN(C)CC1,–,14.8 µM (active)
CC(C)Oc1cc(Nc2nc(N[C@@H](C)c3ccc(F)cn3)ncc2Cl)[nH]n1,–,3.32 µM (active)
O=C1CCCC(=O)C1C(=O)c1ccc(C(F)(F)F)cc1[N+](=O)[O-],1.97% (inactive),–
COc1ccc(-c2nc3ccc(C4=NNC(=O)CC4C)cc3[nH]2)cc1 (stereo not given),–,11.9 µM (active)
COc1cc2nccc(Oc3ccc(NC(=O)Nc4ccc(F)cc4F)c(F)c3)c2cc1OC,–,2.35 µM (active)
CN1C(=O)C(Cc2c[nH]c3ccccc23)NC1=S (stereo not given),12.1% (inactive),–
C[C@]12CC[C@@H]3c4ccc(O)cc4CC[C@H]3[C@H]1[C@@H](O)[C@@H](O)[C@H]2O,-2% (inactive),–
COc1nccc(-c2c(-c3ccc(F)cc3)ncn2C2CCC(O)CC2)n1 (stereo not given),-6.6% (inactive),–
CCC(=O)OCC(=O)[C@@]1(OC(=O)CC)[C@@H](C)C[C@@H]2[C@H]3CCC4=CC(=O)C=C[C@]4(C)[C@@]3(F)[C@@H](O)C[C@@]21C,-5.95% (inactive),–

SMILES,"activity change, negative = cytotoxic",Potency
Cc1ccc(C(=O)N(CCCN)[C@@H](c2oc3cc(Cl)ccc3c(=O)c2Cc2ccccc2)C(C)C)cc1,–,0.001 µM (active)
CN1CCN(c2cccc(Nc3nc4c(-c5ccc(S(C)(=O)=O)cc5)cccn4n3)c2)CC1,-1.35% (inactive),–
CCC=CC[C@H]1C(=O)CC[C@@H]1CC(=O)OC,-2.41% (inactive),–
O=C(O)CCC=CCC[C@@H]1[C@H](N2CCCCC2)[C@@H](O)C[C@@H]1OCc1ccc(-c2ccccc2)cc1,3.63% (inactive),–
COC(=O)N1CCN(Cc2cccc(NC(=O)Nc3ccc(C)nc3)c2F)CC1,-1.33% (inactive),–
CC(=O)N1CCN(c2ccc(OCc3nn(C)c(C)c3-c3cccc4c(CCCOc5cc(C)c(Cl)c(C)c5)c(C(=O)O)n(Cc5cccnc5)c34)cc2)CC1,–,14.8 µM (active)
COc1cc(CNC(=O)CCCCC=CC(C)C)ccc1O,-4.28% (inactive),–
Cc1ccc(C(=O)N(CCCN)[C@@H](c2nc3cc(Cl)ccc3c(=O)n2Cc2ccccc2)C(C)C)cc1,–,0.001 µM (active)
CN1CC(=O)NC1=NC(=O)Nc1cccc(Cl)c1,–,20.9 µM (active)
Cc1ccc(S(=O)(=O)Nc2nc3ccccc3nc2Nc2ccc3nsnc3c2)cc1,–,0.645 µM (active)
CC(O)=C(C#N)C(=O)Nc1ccc(C(F)(F)F)cc1,–,4.18 µM (active)
COc1ccc(-c2ccc3ncc4c(c3c2)n(-c2ccc(N3CCNCC3)c(C(F)(F)F)c2)c(=O)n4C)cn1,–,0.0148 µM (active)
CN1CCC[C@H]1CCO[C@](C)(c1ccccc1)c1ccc(Cl)cc1,-13% (inactive),–
CN1[C@H]2CC[C@H]1CC(OC(=O)c1c[nH]c3ccccc13)C2 (stereo not given in full),-1.85% (inactive),–
CC(=O)OCC(=O)[C@@]12OC(C)(C)O[C@H]1C[C@H]1[C@@H]3C[C@H](F)C4=CC(=O)C=C[C@]4(C)[C@@]3(F)[C@@H](O)C[C@@]12C,22.9% (inactive),–
CC1=C(CC(=O)O)c2cc(F)ccc2C1=Cc1ccc(S(C)=O)cc1 (stereo not given),–,18.7 µM (active)
CNc1nc(Nc2ccc(C(=O)N3CCOCC3)cc2OC)ncc1Cl,14% (inactive),–
CN(C)CCOc1cc(-c2cn[nH]c2)ccc1NC(=O)C1COc2ccccc2O1 (stereo not given),-4.57% (inactive),–
CN[C@@H]1CN(c2ccc3c(=O)c(C(=O)O)cn(-c4nccs4)c3n2)C[C@@H]1OC,–,0.407 µM (active)
CN(C)N=Nc1nc[nH]c1C(N)=O,-7.87% (inactive),–

# Source: PubChem BioAssay (NCATS)
